# Experimental data taken from PubChem BioAssay (NCI).
# This is part of a sample that, as a whole, favours compounds with a hit. Of some 83,000 tested, about 20% had one in any assay.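 Values shown are percent growth following 48 h exposure of cells in 96-well plates to a single concentration of compound; below 10 was considered active.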 Values without a mark were called inactive. Active and inactive are the calls of the source.
# Legend:
# Experiment in all cases: NCI-60 one-dose screen, 48 h (100 = growth as untreated, 0 = no growth, -100 = all killed)
# Conditions in all cases: 10 µM unless noted
# SR leukemia = tested on: SR leukemia
# RPMI-8226 leukemia = tested on: RPMI-8226 leukemia
# OVCAR-8 ovarian = tested on: OVCAR-8 ovarian
# OVCAR-5 ovarian = tested on: OVCAR-5 ovarian
# OVCAR-4 ovarian = tested on: OVCAR-4 ovarian
# SK-OV-3 ovarian = tested on: SK-OV-3 ovarian
# IGROV1 ovarian = tested on: IGROV1 ovarian
# OVCAR-3 ovarian = tested on: OVCAR-3 ovarian
# HS 578T breast = tested on: HS 578T breast
# NCI/ADR-RES ovarian = tested on: NCI/ADR-RES ovarian
# T-47D breast = tested on: T-47D breast
# BT-549 breast = tested on: BT-549 breast
# MDA-MB-435 melanoma = tested on: MDA-MB-435 melanoma
# SW-620 colon = tested on: SW-620 colon
# MCF7 breast = tested on: MCF7 breast
# HCT-116 colon = tested on: HCT-116 colon
# HCC-2998 colon = tested on: HCC-2998 colon
# KM12 colon = tested on: KM12 colon
SMILES,growth (SR leukemia),growth (RPMI-8226 leukemia),growth (OVCAR-8 ovarian),growth (OVCAR-5 ovarian),growth (OVCAR-4 ovarian),growth (SK-OV-3 ovarian),growth (IGROV1 ovarian),growth (OVCAR-3 ovarian),growth (HS 578T breast),growth (NCI/ADR-RES ovarian),growth (T-47D breast),growth (BT-549 breast),growth (MDA-MB-435 melanoma),growth (SW-620 colon),growth (MCF7 breast),growth (HCT-116 colon),growth (HCC-2998 colon),growth (KM12 colon)
COc1ccc(C(=O)/C=C/c2ccc(C)cc2)cc1S(N)(=O)=O,5.31% (active),35.8%,29.3%,77%,84.1%,114%,28%,39.2%,84.9%,51.7%,94.1%,64.1%,88.3%,21.9%,22%,9.96% (active),99%,44.3%
Cc1cc(C)n(C(=O)CSc2nc3sc4c(c3c(=O)n2-c2ccccc2)CCCCC4)n1,97.8%,103%,100%,105%,94.2%,99%,107%,104%,96.8%,104%,89.9%,100%,105%,102%,95.1%,104%,109%,105%
Oc1c(Cl)cc(Cl)c2ccc(CN3CCNCC3)nc12,25.6%,39.4%,27.5%,82.4%,37.7%,52.8%,43.3%,42.9%,70.4%,5.37% (active),43.6%,82.2%,58.6%,26.6%,34.4%,32.6%,60.1%,49.6%
CCCCCC(C)(O)C(C(=O)O)c1ccccc1 (stereo not drawn),102%,101%,101%,96.1%,102%,101%,102%,119%,107%,112%,106%,101%,107%,102%,98.1%,99.2%,108%,104%
COc1ccc(NC(=O)c2sc3nc(C)c(C(=O)c4ccccc4)cc3c2N)cc1,81.2%,101%,101%,82.8%,91.1%,92.6%,101%,103%,83.5%,108%,91%,113%,98%,90.9%,88.8%,108%,103%,95.3%
CN(C)c1ccc(/C=C/C2=[N+](C)c3ccccc3C2(C)C)cc1,6.36% (active),-20.3% (active),14.8%,35.6%,31.2%,4.03% (active),34.7%,10%,43.3%,77.8%,20.5%,17.2%,12.9%,37.7%,5.64% (active),15.7%,28%,7.96% (active)
O=C1c2cccnc2C(=O)c2c1c(C(=O)OCCCN1CCOCC1)c1ccccn21,-2.21% (active),-17.2% (active),-46.2% (active),-11.2% (active),-19.1% (active),-11.6% (active),-3.82% (active),2.32% (active),26.9%,-13.7% (active),4.62% (active),-38.7% (active),-32.4% (active),-39.3% (active),-38.7% (active),-49.6% (active),7.61% (active),15.7%
COC(=O)c1nc(-c2ccc(C)cc2)oc1N1CCOCC1,80.3%,88%,107%,88.1%,109%,94.9%,89.5%,107%,108%,96.7%,87.3%,87.1%,103%,99.7%,83%,97.8%,104%,104%
COc1cccc(/C=C/C(=O)/C=C(/C=C/c2cccc(OC)c2OC)OB(F)F)c1OC,15.2%,23.6%,16.7%,64%,50.7%,97%,33.7%,10.8%,38.3%,19.6%,41.2%,48%,14.8%,16.4%,26.8%,8.38% (active),121%,86.5%
COc1cc(/C=C2\C(=O)N(CCOc3cc(O)c4c(=O)cc(-c5ccccc5)oc4c3)c3ccccc32)cc(OC)c1O,39%,84.1%,69.9%,103%,82.3%,92.2%,74.4%,55%,45.5%,47.5%,65.4%,51%,-40.2% (active),22.2%,31%,28.2%,80%,51.2%
Nc1ncnc2c1N=C(c1ccc([N+](=O)[O-])cc1)CC(c1ccc3c(c1)OCO3)N2 (stereo not drawn),85.3%,71.1%,89.6%,91.7%,95.5%,91.1%,51.1%,90.6%,80.7%,77.6%,93%,86.6%,94%,92%,72.7%,83.3%,53.8%,89.4%
OC1CSSC1Cn1cnc2c(Nc3ccc(F)c(Cl)c3)ncnc21 (stereo not drawn),3.55% (active),55.7%,96.5%,115%,91.4%,107%,93.2%,68.5%,103%,93.3%,61.4%,119%,63.8%,104%,45.7%,74.7%,96.4%,73.2%
C=C(CNCCc1ccc(O)cc1)[C@@H]1CC[C@]2(CO)CC[C@]3(C)[C@H](CC[C@@H]4[C@@]5(C)CCC(N)C(C)(C)[C@@H]5CC[C@]43C)[C@@H]12 (stereo partly drawn),-43.9% (active),-46.5% (active),-56.8% (active),11.4%,-16.2% (active),-6.7% (active),-57.3% (active),-53.5% (active),-66% (active),60.4%,-65.7% (active),59.7%,-90.5% (active),-81.6% (active),-72.3% (active),-65.9% (active),-89.5% (active),-60.6% (active)
CCCCCCCCCCCCCC[n+]1ccc2c(C)c3c(c(C)c2c1)c1cc(O)ccc1n3CC,-52.5% (active),-51.5% (active),-43.4% (active),-60.9% (active),-59.8% (active),-19% (active),-75.6% (active),-95.3% (active),-41.3% (active),59.9%,-25.5% (active),-74.3% (active),-92.6% (active),-72.2% (active),-70.3% (active),-79.4% (active),-64.6% (active),-67.3% (active)
O=C(/C=C/c1ccc(Cl)cc1)c1ccc(-n2cc(CN3CCN(c4cc5c(cc4F)c(=O)c(C(=O)O)cn5C4CC4)CC3)nn2)cc1,13.1%,11.5%,83.6%,100%,94.4%,84.6%,59%,90.5%,65.3%,94.8%,93.4%,90%,82.2%,81.7%,51.2%,2.68% (active),90.7%,86.4%
CN(C)c1ccc(/C=N/NC(=O)CSc2nc3sc4c(c3c(=O)n2-c2ccccc2)CCCCC4)cc1,22.7%,76.8%,20.6%,50.7%,19.7%,67.1%,36.5%,12%,23.9%,59.1%,61.5%,71.2%,33.2%,27.2%,35%,7.89% (active),39.4%,38.5%
